High-throughput results deposited in PubChem BioAssay by PCMD.
In the library only some 0.54% were active in any assay of this set; here they are far more common.
CatS block – inhibitors of human cathepsin S, biochemical, compound mixtures | P25774 | recombinant cathepsin S, AMC dipeptide fluorescence, pooled mixtures | inhibition, %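 (tested at 5 µM per compound within 10-compound mixtures)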 | 0.06% of 62,000 active; in the data active = inhibition above about 32%, passing the limit was not always enough; inconclusive = no clear call, values can overlap the other calls
Target sequence (P25774 115-331 limits assumed): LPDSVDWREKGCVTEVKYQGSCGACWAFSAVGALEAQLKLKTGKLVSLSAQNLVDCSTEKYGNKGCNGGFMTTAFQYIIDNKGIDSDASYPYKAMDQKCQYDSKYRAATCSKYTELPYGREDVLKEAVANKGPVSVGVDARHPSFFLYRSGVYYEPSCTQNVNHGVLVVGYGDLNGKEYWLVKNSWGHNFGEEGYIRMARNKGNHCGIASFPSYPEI
CatL block – inhibitors of human cathepsin L, biochemical; purified cathepsin L, fluorogenic substrate, fluorescence; inhibition, %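 (tested at 10 µM)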; 0.17% of 58,000 active; in the data active = inhibition above about 45%
Cathepsin G inh – human cathepsin G inhibitors, primary screen, biochemical, pooled compound mixtures, AMC fluorescence; P08311; purified enzyme, AMC-tetrapeptide fluorescence; inhibition, % at 5 µM (by protocol); 0.2% of 62,000 active;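 active = inhibition above 20% in each of the two mixture wells holding the compound; inactive = inhibition of 20% or less in either well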
Target sequence (P08311 21-244 limits assumed): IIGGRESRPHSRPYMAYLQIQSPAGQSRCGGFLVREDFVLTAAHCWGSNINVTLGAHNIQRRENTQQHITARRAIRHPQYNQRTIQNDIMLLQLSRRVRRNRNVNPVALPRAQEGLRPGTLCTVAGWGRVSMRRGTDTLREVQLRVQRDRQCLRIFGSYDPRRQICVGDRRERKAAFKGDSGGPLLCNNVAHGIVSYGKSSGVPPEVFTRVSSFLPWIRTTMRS
CatB mix inh – cathepsin B inhibitors from pooled compounds, primary screen, biochemical, compound mixtures, AMC fluorescence. P07858. Purified cathepsin B, AMC dipeptide fluorescence. inhibition, %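 (ten-compound pools at 5 µM per compound and 50 µM total)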. 0.06% of 62,000 active. AID 488, 2006; in the data active = inhibition above about 22%, passing the limit was not always enough; inconclusive = no clear call, values can overlap the other calls
CatB block – human cathepsin B inhibitors, primary screen, biochemical, fluorogenic substrate; P07858; purified cathepsin B, fluorescence; inhibition, %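 (tested at 10 µM)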; 0.1% of 63,000 active; in the data active = inhibition above about 21%
C1s inh – complement C1s protease inhibitors, primary screen, biochemical, 10-compound mixtures | Complement C1s subcomponent (Homo sapiens), P09871 | purified C1s, fluorogenic AMC substrate, pooled mixtures | mean inhibition % of two 10-compound mixtures (stronger effect = higher value), % at 5 µM (by protocol) | 0.16% of 62,000 active | AID 538, 2006;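 active = inhibition above 20% in each of the two 10-compound mixture wells holding the compound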
Large screens that a line does not name were inactive.

O=c1cc(O)c2c(=O)n3c4c(cccc4c2o1)CCC3	none
CN(Cc1ccccc1)Cc1nc2c([nH]1)c(=O)n(C)c(=O)n2C	none (no result: CatL block)
COC(=O)c1ccc2c(c1)NC(=O)C(N1CCCC1)S2 (stereo not given)	CatL block 63.0
CCc1nc2ccccc2n(CC)c1=O	none
O=C(CN1CCOCC1)N1CCN(C(=O)CN2CCOCC2)CC1	none
O=C(CNC(=O)c1ccco1)OC(C(=O)c1ccccc1)c1ccccc1 (stereo not given)	CatL block 78.1, CatB mix inh inconclusive
O=C(NCc1ccco1)c1cc2nc(C3CC3)cc(C(F)(F)F)n2n1	none
Cc1nn(-c2ccccc2)c(OC(=O)c2cccs2)c1S(=O)(=O)c1ccccc1	none
CCn1c(=O)c(C(C)=O)nc2ccccc21	C1s inh 21.7
COc1ccccc1-c1cc(C(=O)NCc2ccc(Cl)cc2)no1	Cathepsin G inh 46
COc1cc(NC(=O)c2csc3c2CCCC3)ncn1	Cathepsin G inh 33.7
CC1CCN(CCCNC(=O)c2ccc(CS(=O)(=O)Cc3ccccc3F)o2)CC1	none
COc1ccc(C(=O)n2nnc3ccccc32)cc1Br	C1s inh 67.0
COc1ccc(Cl)c(Cn2c(NCc3ccccn3)nc3c2c(=O)n(C)c(=O)n3C)c1	none
Nc1cc(OC(=O)c2cccs2)nn1S(=O)(=O)c1ccc(F)cc1	CatB mix inh 55.3, CatB block 55.6
O=C(Nc1ccccc1C(F)(F)F)N1CCCCCC1	none
CN(C)c1ccc(-c2nnn(Cc3ccccc3Br)n2)cc1	none
Cc1cc(=O)[nH]c(SCC(=O)c2ccc(C(C)C)cc2)n1	C1s inh 57.1
Cc1cc(C)c2c(=O)n(CC(=O)NCCCN3CCN(c4ccccc4F)CC3)sc2n1	CatL block 65.2
COc1ccccc1-c1cc(C(=O)Nc2cccnc2)no1	Cathepsin G inh 33.8
COc1ccc2c(c1)CCc1c(C(=O)Nc3cc(C)n(Cc4ccc(Cl)cc4)n3)noc1-2	Cathepsin G inh 65.8
COc1ccc(NC(=O)c2cc(-c3ccccc3OC)on2)cc1	none
Cc1ccc(CN(C(=O)Cn2nnc3ccccc32)C(C(=O)NCc2ccco2)c2cccs2)cc1 (stereo not given)	CatB mix inh 23
Nc1nonc1-c1noc(CCCOc2ccc(Cl)cc2Cl)n1	none
COc1ccccc1-c1cc(C(=O)NCc2ccc(F)cc2)no1	none (no result: Cathepsin G inh)
O=C(NCc1ccco1)C(c1cccs1)N(Cc1ccccc1)C(=O)Cn1nnc2ccccc21 (stereo not given)	none
O=c1oc(-c2ccco2)nc2ccccc12	Cathepsin G inh 74.3, C1s inh 47.8
CC(C)C(c1nnnn1C1CCCC1)N1CCCc2ccccc21 (stereo not given)	CatS block 32
O=C(c1csc2c1CCCC2)n1cccn1	Cathepsin G inh 48, C1s inh 52
COc1ccccc1N=Cc1nc(-c2ccccc2)oc1OC(C)=O	Cathepsin G inh 26, CatB mix inh 33, CatB block 41
COc1ccc(S(=O)(=O)n2nc(OC(=O)c3ccccc3Br)cc2N)cc1	none
Cn1c(O)c(C=Nc2ccc(Cc3ccncc3)cc2)c(=O)n(C)c1=O	none (no result: CatS block, Cathepsin G inh, CatB mix inh, C1s inh)
COC(=O)c1nn2c(C(F)(F)F)cc(-c3ccc(Br)o3)nc2c1Br	none (no result: CatS block, Cathepsin G inh, CatB mix inh, C1s inh)
O=c1oc(-c2cccnc2)nc2ccccc12	Cathepsin G inh 56 (no result: CatL block)
CC(=O)c1sc(N2C(=O)c3oc4ccccc4c(=O)c3C2c2ccc(C)o2)nc1C (stereo not given)	none (no result: CatL block)
CCOC(=O)c1c(C)[nH]c(C(=O)Cn2c(=O)oc3ccccc32)c1C	none
Cc1ccc2nc(C(O)C(O)c3nc4ccc(C)cc4[nH]3)[nH]c2c1 (stereo not given)	CatL block 62
O=c1cc(-c2ccccc2)nc2nc(COc3ccccc3)[nH]n12	CatS block inconclusive
COc1ccc(OCCSc2nnc(-c3ccoc3C)n2C)cc1	none
Cc1nc(-c2cccc(S(=O)(=O)N3CCOCC3)c2)cs1	none
OC1(c2ccc(F)cc2)CCN(Cc2nnnn2Cc2cccs2)CC1	none
COc1cccc(NC(=O)N2CCN(Cc3nc4ccccc4c(=O)[nH]3)CC2)c1	none
CCOC(=O)Cc1csc(NC(=O)c2cnc3scc(C)n3c2=O)n1	none
O=c1oc(-c2cccc(S(=O)(=O)N3CCOCC3)c2)nc2ccccc12	Cathepsin G inh 49
O=C(Oc1ccc(N2C(=O)CCC2=O)cc1)c1ccco1	none
Cc1nc(Nc2nc(=O)c3ccccc3n2C)nc2c(C)cccc12	none
CN1CCCc2cc3c(C(F)(F)F)cc(=O)oc3nc21	none (no result: CatL block)
O=C(CC(c1ccccc1)c1ccco1)N1CCOCC1 (stereo not given)	CatS block 59.4
CC(C)(C)c1nnc2sc(SCC(=O)c3cccs3)nn2c1=O	none
CCOC(=O)c1ccc(N=CC2=C(O)CC(c3ccco3)CC2=O)cc1 (stereo not given)	none (no result: CatS block, Cathepsin G inh, CatB mix inh, C1s inh)
Cc1nc2scc(-c3cccs3)c2c(=O)o1	Cathepsin G inh 26, C1s inh 29
CCOC(=O)c1sc(NC(=O)CSc2nnc(-c3ccc(OC)cc3)n2CCOC)nc1C	none
CC(c1nnc(SCC(=O)NC(=O)NCc2ccco2)n1-c1ccc(Cl)cc1)N(C)C (stereo not given)	CatL block 61
O=C(c1ccc2c(c1)OCO2)n1nnc2ccccc21	Cathepsin G inh 89.3, C1s inh 85.6
O=C(Oc1ccc(-n2cnnn2)cc1)c1ccco1	C1s inh 31
Cc1cc(OC(=O)c2ccccc2)n(CCC#N)n1	Cathepsin G inh 65, C1s inh 35
CCCCc1[nH]nc2c1C1(C(=O)N(CC)c3ccccc31)C(C#N)=C(N)O2 (stereo not given)	CatB block 25.1
O=C(CCCCn1c(=O)[nH]c2ccsc2c1=O)NCc1cccnc1	CatB mix inh 25.2
Cn1c(=O)c2cc(NC(=O)c3ccccc3Cl)c(=O)oc2n(C)c1=O	Cathepsin G inh 20.4 (no result: CatL block)
COc1ccc(C2C(C(=O)NCc3ccccn3)c3cc(OC)c(OC)cc3C(=O)N2C)cc1 (stereo not given)	CatL block 59
Cc1nn(-c2nc3ccccc3n2Cc2ccccc2)c2c1C(=O)CC(C)(C)C2	none (no result: CatL block)
COc1ccccc1CNC(=O)CCn1c(=O)[nH]c2ccsc2c1=O	none
CC(=O)Nc1ccc(C(=O)Nc2ccc3c(c2)OCO3)cc1	none
COc1ccc(OC)c(NS(=O)(=O)Cc2ccccc2)c1	CatL block 73
Nc1cc(OC(=O)c2cccs2)nn1S(=O)(=O)c1ccccc1	Cathepsin G inh 32.0, CatB mix inh 68.8, CatB block 75.7
